The target of test [1] is Protein kinase C gamma type (Homo sapiens) (UniProt P05129). The conditions noted are these: at 1 µM.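 Further: each value is an averaged percent inhibition of the enzyme.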
The target in test [2] is T1, Protein kinase C iota type (Homo sapiens) (UniProt P41743).
T1 sequence (whole entry): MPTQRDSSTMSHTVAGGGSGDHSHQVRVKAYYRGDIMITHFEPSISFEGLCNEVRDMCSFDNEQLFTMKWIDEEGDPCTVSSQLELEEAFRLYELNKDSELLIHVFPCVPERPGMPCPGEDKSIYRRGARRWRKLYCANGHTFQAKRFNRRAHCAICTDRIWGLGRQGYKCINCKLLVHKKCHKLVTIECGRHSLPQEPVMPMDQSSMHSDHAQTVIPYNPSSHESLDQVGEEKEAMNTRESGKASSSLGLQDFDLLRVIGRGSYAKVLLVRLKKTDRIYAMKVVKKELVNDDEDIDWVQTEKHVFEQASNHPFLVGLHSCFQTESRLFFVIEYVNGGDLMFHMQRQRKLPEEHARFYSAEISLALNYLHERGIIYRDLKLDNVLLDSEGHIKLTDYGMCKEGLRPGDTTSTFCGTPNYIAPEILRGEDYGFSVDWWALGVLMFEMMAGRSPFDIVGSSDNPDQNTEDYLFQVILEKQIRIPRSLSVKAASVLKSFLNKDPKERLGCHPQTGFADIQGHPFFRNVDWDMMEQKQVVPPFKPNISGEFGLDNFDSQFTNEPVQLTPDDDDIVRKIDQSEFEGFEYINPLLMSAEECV
Particulars: at 0.1 µM.

In test [3] the target is T1, Protein kinase C iota type (Homo sapiens). Particulars: at 1 µM.
Test [4] addresses Protein kinase C theta type (Homo sapiens) (UniProt Q04759). The conditions noted are these: at 0.1 µM.
Test [5] has the same target. Particulars: at 1 µM.
Test [6] has as its target Protein kinase C beta type (Homo sapiens) (UniProt P05771). Particulars: at 0.1 µM.
Test [7] shares this target. Particulars: at 1 µM.
Test [8] deals with T2, Serine/threonine-protein kinase D1 (Homo sapiens) (UniProt Q15139).
T2 sequence (whole entry): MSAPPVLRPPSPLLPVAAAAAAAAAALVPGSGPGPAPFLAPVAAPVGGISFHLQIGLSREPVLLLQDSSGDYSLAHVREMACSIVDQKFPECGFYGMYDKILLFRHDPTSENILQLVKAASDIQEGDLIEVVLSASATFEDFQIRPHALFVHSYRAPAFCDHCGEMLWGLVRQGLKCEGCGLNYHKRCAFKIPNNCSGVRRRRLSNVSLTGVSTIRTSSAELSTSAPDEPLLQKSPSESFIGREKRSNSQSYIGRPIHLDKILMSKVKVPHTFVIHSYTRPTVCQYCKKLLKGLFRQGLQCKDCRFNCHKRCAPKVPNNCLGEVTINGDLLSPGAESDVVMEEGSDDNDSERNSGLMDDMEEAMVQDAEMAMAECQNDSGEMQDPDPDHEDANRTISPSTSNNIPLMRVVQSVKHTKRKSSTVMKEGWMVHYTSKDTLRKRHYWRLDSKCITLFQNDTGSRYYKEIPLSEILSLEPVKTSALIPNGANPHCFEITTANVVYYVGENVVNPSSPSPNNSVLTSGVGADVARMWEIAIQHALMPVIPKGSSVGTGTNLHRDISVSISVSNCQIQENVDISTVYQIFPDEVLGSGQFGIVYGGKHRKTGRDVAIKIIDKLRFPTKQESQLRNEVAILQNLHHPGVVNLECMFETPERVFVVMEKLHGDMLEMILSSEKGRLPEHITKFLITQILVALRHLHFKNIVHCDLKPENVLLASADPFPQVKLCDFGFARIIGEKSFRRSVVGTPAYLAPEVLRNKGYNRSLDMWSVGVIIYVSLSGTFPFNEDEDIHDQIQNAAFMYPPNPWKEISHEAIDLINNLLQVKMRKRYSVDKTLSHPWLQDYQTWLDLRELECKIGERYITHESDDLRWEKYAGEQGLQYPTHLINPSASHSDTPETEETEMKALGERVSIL
Particulars: at 0.1 µM.

In test [9] the target is T2, Serine/threonine-protein kinase D1 (Homo sapiens). The conditions noted are these: at 1 µM.
Test [10] concerns the target T3, Serine/threonine-protein kinase D2 (Homo sapiens) (UniProt Q9BZL6).
T3 sequence (whole entry): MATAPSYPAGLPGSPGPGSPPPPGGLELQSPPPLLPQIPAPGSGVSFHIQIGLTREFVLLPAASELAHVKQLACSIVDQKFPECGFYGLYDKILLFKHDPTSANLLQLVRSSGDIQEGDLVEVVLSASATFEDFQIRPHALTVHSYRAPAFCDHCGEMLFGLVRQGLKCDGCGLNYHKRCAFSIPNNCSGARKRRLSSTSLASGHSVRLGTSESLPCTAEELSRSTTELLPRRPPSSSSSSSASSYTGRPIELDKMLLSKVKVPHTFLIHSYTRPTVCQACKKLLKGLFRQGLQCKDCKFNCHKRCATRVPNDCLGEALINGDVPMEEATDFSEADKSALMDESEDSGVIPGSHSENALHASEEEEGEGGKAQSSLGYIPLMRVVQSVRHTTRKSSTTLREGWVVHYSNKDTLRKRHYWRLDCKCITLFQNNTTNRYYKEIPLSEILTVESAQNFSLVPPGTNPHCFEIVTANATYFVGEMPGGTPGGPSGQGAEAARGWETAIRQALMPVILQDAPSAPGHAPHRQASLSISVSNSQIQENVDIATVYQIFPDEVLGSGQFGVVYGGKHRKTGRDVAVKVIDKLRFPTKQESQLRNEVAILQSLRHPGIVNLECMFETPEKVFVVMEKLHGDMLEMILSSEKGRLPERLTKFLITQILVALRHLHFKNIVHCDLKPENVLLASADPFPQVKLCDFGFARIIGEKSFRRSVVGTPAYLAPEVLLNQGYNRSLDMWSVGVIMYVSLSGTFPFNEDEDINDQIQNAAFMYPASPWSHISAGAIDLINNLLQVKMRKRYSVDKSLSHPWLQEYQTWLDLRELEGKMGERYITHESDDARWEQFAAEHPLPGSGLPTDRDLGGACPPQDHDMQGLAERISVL
Particulars: at 0.1 µM.

For test [11], the target named is T3, Serine/threonine-protein kinase D2 (Homo sapiens). The conditions noted are these: at 1 µM.
Test [12] has as its target T4, Serine/threonine-protein kinase D3 (Homo sapiens) (UniProt O94806).
T4 sequence (whole entry): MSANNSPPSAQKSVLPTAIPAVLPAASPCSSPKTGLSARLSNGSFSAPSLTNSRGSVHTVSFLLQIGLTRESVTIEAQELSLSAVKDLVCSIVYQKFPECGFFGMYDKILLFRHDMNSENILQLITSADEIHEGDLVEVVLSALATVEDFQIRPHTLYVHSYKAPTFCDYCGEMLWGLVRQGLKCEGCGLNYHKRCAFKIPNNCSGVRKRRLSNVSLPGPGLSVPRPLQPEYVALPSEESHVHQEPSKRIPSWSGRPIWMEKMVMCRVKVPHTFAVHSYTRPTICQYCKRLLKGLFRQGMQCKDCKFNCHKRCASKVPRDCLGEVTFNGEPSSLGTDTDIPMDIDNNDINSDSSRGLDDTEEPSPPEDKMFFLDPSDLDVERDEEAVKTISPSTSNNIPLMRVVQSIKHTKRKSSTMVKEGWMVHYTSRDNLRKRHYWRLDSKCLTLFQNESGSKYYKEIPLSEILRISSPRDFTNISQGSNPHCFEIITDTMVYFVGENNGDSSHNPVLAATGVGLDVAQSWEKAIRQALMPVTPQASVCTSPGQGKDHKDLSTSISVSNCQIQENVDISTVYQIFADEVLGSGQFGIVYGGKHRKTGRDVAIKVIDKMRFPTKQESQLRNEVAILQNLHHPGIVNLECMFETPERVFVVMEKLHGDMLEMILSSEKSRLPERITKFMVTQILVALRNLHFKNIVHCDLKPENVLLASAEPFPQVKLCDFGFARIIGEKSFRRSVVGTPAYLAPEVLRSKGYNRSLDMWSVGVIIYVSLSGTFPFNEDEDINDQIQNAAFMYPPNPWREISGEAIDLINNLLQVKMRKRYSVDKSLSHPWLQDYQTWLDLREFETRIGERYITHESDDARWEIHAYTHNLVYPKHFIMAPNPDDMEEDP
The conditions noted are these: at 0.1 µM.

The target in test [13] is T4, Serine/threonine-protein kinase D3 (Homo sapiens). The conditions noted are these: at 1 µM.
Test [14] addresses T5, cGMP-dependent protein kinase 1 (Homo sapiens) (UniProt Q13976).
T5 sequence (whole entry): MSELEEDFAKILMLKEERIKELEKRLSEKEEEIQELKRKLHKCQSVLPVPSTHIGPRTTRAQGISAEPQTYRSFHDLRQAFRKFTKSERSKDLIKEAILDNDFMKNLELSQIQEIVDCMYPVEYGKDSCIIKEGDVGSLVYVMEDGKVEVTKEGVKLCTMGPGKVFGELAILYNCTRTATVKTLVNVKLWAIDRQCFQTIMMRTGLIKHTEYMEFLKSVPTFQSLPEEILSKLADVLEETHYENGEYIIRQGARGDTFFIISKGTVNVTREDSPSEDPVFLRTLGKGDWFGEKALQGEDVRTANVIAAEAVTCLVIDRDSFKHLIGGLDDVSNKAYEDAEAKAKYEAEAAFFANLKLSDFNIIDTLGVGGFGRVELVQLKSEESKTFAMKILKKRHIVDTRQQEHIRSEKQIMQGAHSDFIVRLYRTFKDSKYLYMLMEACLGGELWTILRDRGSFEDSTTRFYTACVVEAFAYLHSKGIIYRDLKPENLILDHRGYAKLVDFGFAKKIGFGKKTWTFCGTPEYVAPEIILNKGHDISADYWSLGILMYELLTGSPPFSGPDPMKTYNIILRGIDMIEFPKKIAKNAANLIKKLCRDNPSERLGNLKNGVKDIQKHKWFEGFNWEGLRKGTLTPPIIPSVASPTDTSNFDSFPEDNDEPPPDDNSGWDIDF
The conditions noted are these: at 0.1 µM.

Test [15] concerns the target T5, cGMP-dependent protein kinase 1 (Homo sapiens). The conditions noted are these: at 1 µM.
For test [16], the target named is T6, cGMP-dependent protein kinase 2 (Homo sapiens) (UniProt Q13237).
T6 sequence (whole entry): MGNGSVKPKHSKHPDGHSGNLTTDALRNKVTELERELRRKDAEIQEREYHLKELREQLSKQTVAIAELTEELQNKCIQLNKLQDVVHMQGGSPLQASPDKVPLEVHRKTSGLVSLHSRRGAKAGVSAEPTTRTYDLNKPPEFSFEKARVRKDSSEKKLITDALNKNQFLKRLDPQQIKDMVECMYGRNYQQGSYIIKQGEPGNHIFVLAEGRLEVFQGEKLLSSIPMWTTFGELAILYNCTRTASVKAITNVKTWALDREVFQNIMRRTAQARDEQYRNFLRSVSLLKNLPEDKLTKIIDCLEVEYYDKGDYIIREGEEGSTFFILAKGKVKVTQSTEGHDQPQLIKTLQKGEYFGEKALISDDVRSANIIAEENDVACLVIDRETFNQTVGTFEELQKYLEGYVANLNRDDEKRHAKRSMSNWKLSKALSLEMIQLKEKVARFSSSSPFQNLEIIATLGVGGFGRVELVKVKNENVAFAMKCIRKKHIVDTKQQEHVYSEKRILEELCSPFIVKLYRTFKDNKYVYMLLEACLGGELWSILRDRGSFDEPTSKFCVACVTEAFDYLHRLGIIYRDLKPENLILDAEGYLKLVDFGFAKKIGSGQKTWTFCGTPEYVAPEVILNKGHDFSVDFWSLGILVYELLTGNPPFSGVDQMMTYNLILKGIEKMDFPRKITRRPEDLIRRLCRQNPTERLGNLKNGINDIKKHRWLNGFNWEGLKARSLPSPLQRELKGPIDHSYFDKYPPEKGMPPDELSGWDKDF
The conditions noted are these: at 0.1 µM.

Test [17] deals with T6, cGMP-dependent protein kinase 2 (Homo sapiens). The conditions noted are these: at 1 µM.
The target in test [18] is T7, cAMP-dependent protein kinase catalytic subunit PRKX (Homo sapiens) (UniProt P51817).
T7 sequence (whole entry): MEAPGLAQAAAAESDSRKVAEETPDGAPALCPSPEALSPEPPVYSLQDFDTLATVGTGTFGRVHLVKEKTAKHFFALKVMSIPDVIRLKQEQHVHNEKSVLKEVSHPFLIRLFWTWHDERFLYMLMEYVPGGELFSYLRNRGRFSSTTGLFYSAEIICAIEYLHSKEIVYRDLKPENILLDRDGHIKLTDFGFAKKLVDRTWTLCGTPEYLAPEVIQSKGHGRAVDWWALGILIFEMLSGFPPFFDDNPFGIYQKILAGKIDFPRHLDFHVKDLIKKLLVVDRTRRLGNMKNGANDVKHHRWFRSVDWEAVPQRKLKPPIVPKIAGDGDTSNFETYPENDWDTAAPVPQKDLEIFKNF
Particulars: at 0.1 µM.

Test [19] deals with T7, cAMP-dependent protein kinase catalytic subunit PRKX (Homo sapiens). Particulars: at 1 µM.
For test [20], the target named is Rho-associated protein kinase 1 (Homo sapiens) (UniProt Q13464). The conditions noted are these: at 0.1 µM.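 Further: values are mean percent inhibition of ROCK1.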
Chain of Rho-associated protein kinase 1 (Homo sapiens) (Q13464 2-1354 limits assumed): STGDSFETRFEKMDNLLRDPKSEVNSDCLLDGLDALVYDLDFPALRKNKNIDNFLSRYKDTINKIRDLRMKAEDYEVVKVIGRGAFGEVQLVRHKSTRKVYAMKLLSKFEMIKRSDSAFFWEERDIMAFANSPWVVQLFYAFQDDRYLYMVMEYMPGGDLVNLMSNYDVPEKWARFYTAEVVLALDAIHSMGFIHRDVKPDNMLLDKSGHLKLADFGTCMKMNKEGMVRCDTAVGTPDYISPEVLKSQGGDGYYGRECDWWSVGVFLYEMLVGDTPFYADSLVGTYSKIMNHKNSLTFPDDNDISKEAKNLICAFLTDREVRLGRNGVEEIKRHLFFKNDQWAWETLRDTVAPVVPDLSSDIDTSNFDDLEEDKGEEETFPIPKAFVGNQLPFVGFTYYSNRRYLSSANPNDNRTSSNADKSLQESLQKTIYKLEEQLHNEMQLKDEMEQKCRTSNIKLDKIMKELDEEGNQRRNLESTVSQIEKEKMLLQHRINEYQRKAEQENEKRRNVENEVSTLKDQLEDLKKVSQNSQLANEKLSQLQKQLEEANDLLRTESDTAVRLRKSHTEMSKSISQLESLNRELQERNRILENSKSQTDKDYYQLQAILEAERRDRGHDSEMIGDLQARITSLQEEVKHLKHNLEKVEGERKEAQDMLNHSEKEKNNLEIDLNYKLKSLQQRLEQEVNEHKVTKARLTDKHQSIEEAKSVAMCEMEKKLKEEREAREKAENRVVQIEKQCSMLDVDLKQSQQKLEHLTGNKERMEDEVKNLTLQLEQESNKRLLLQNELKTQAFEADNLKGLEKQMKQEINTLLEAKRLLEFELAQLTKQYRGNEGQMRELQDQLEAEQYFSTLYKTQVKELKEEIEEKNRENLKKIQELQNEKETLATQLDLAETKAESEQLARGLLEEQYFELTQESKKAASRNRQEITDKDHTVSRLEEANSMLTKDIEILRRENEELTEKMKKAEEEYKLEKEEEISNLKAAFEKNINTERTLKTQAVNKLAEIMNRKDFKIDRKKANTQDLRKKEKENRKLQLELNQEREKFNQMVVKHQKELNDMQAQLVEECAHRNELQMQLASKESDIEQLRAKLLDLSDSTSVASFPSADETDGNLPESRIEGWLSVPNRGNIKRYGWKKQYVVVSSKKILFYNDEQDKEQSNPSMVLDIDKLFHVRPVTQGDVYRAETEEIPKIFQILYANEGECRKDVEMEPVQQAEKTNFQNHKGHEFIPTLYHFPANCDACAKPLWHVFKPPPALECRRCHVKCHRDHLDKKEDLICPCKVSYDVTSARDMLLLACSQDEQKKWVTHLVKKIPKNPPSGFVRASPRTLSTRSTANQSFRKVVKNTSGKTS

Chain of Protein kinase C theta type (Homo sapiens) (Q04759 whole entry, looked up): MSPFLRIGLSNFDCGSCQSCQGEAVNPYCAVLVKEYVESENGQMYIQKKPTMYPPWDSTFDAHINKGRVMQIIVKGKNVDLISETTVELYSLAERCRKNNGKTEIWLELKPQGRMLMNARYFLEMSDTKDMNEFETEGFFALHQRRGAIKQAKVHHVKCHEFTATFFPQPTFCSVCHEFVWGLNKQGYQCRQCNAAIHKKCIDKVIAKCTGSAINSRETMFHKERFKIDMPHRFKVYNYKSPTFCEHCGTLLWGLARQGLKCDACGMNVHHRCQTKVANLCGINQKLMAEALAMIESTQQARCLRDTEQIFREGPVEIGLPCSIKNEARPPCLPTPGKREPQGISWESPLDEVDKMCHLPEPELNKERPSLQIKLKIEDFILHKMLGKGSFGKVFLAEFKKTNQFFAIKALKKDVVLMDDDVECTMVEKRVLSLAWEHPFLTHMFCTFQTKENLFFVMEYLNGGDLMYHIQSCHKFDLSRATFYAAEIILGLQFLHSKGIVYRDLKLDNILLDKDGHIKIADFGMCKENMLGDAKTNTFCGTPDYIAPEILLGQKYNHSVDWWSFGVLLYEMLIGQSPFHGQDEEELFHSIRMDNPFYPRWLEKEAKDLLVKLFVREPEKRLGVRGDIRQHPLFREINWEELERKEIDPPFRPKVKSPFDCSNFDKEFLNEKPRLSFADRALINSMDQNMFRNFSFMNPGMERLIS
Chain of Protein kinase C beta type (Homo sapiens) (P05771 2-671 limits assumed): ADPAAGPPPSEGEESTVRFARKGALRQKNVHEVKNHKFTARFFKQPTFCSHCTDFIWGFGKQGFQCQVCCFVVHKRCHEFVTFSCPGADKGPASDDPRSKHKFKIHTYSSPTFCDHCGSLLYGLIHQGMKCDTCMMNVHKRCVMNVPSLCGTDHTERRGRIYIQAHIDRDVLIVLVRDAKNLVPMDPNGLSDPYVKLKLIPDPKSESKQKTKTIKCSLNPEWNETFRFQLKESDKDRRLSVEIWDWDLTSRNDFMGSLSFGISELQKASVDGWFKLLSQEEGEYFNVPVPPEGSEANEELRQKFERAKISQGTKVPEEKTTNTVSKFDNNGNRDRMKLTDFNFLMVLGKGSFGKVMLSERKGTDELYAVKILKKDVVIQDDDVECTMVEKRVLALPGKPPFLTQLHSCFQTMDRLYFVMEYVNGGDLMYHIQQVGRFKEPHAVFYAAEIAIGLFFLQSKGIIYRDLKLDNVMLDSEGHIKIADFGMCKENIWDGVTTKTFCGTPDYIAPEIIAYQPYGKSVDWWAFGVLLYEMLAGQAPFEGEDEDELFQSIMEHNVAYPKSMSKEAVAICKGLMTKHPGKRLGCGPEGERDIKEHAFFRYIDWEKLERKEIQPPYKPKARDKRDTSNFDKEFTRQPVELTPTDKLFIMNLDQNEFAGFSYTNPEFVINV

For orientation: inhibition means the relative decrease from the control value, in per cent. As to `CNC(=O)c1cc(-c2ccc(F)cc2)cc(-c2ccc(S(=O)(=O)N3CCCC3)cc2)c1N`, the inhibition is 2.53% in [1]; 1.11% in test [2]; 1.04% in test [3]; 0.84% in [4]; 1.4% in test [5]; -0.56% in test [6]. Also, the inhibition in test [7] came out at 1.04%; in test [8], 3.87%; in [9] it was 4.98%; in [10], 2.4%; in test [11] it was 1.98%; in [12], 3.24%. Moreover, the inhibition turned out to be 3.34% in test [13]; 1.61% in test [14]; 2.76% in test [15]; 1.41% in [16]; 0.53% in test [17]; 2.59% in test [18]. For the same molecule, the inhibition came to 1.29% in [19] and 1.6% in test [20].

In the case of `CNC(=O)c1cncc(/C=C/c2ccccc2Cl)c1`, the inhibition in test [1] stood at 3.18%; in [2], 1.77%; in test [3], 0.56%; in test [4] it was 1.22%; in [5] it was 3.14%; in test [6] it was 2.46%. Also, the inhibition in test [7] is 1.4%; in test [8], 1.19%; in [9], -1.46%; in test [10], -1%; in [11], -1.08%; in test [12], 0.25%. In addition, the inhibition in [13] was -0.83%; in [14] it was 1.15%; in test [15], 2.29%; in test [16], 2.05%; in test [17], 2.68%; in test [18], 1.22%. The inhibition in test [19] is 2.62%; in [20], 0.5%.

Values taken from ChEMBL document CHEMBL1961873, “Compounds: GSK PKIS; Assays: Nanosyn kinase panel” (2012).
